Consider 101 molecules from PubChem BioAssay AID590 (National Center for Advancing Translational Sciences (NCATS), 2007).

Hit rate of the full screen: of about 59,000 compounds, about 6,500 (11%) were called active. About 15% were inconclusive and are not listed. Cut-off read from the data, not from the text of the source: active = max dye-equivalent concentration above about 10 nM; inconclusive = mostly about 1.1 nM to 9.6 nM; inactive = weaker than that. The sample as a whole holds a higher share of actives than the screen did. Peptide text beside a SMILES is read from it.

The nature of the test: qHTS Assay for Spectroscopic Profiling in A350 Spectral Region. The note with it: Compound autofluorescence, 340/450 nm, Alexa 350 dye-equivalents; active compounds read high. The source says: NIH Molecular Libraries Screening Centers Network [MLSCN]
NIH Chemical Genomics Center [NCGC]
Occasionally, the artifactual effect may originate from the compounds own spectral or other biophysical properties which generally tend to track its assay concentration. Pre-screening/profiling the library with respect to the compounds spectral properties should help one exclude false positives early on. While the most informative fluorescent profiling data set is obtained by performing a full excitation and emission scan of each well by using a monochromator-based plate reader, such an approach is practical only on a very limited scale as scanning each well requires long time. An alternative approach, applied here, is to perform plate reader scans using selected excitation and emission wavelength pairs to generate a multidimensional relational database that correlates compound concentration and the respective relative fluorescence intensity at a given wavelength set. A standard curve of Alexa 350 (A 350) present on each plate as six-point concentration series, was used to compute a normalized fluorescence response, termed dye-equivalent concentration, for each compound at each concentration.
NCGC Assay Protocol Summary:
100 mM Tris buffer, pH 8.0
The wells in columns 1 through 4 of a Kalypsys polypropylene 1536-well compound plate were filled with standard solutions of fluorophore corresponding to the spectral region of interest. Solutions of A 350 were placed in the following wells: I1, J1: 3 mM, I2, J2: 300 uM, I3, J3: 30 uM, I4, J4: zero (DMSO), K1, L1: 3 uM, K2, L2: […], K3, L3: 300 nM, K4, L4: zero (DMSO).
Six uL of buffer were dispensed to 1536-well Greiner black plates. Compounds and dye standards (23 nL) were transferred via Kalypsys PinTool. The plates were incubated for 15 min at room temperature, and then read on ViewLux (Perkin-Elmer) High-throughput CCD imager using 340 nm and 450 nm excitation and emission filter set.
Keywords: NIH Roadmap, MLSCN, MLI, MLSMR, qHTS, NCGC, A350, A-350, Fluorescent Profiling.
A general note: In qHTS, concentration-response curves come from the screen itself.
For `NC(=NC(=O)c1ccccc1)C1=C(O)CCC1=O`, the max dye-equivalent concentration result is “inactive”.
For the molecule `CC(=O)c1ccc(NC(=O)N[C@@H](Cc2ccccc2)C(=O)O)cc1`, the max dye-equivalent concentration result is “inactive”.
`CC(=O)NC(C(=O)NCC(N)=O)C(C)C` (stereo unspecified) (HELM PEPTIDE1{[ac].[CC(C)C(N[*:1])C(=O)[*:2]].G.[am]}$$$$V2.0): the max dye-equivalent concentration result was “inactive”.
With `CCOC(=O)c1cccc(NC(=O)CCc2c(C)nc3ncnn3c2C)c1`, the max dye-equivalent concentration entry was “inactive”.
With `O=C(NCCc1ccc2c(c1)OCCO2)c1cc2ccccc2o1`, the max dye-equivalent concentration result is “inactive”.
`CC(C)c1ccc(NC(=O)NC2CCCCC2)cc1`: the max dye-equivalent concentration entry was “inactive”.
The result for `COc1cccc(C2/C(=C(/O)c3ccncc3)C(=O)C(=O)N2CCCN(C)C)c1` (stereo unspecified) reads “inactive”.
For the molecule `CC(=O)N1CCC(C(=O)Nc2nc(-c3ccccc3)ns2)CC1`, the max dye-equivalent concentration was 1700 nM (active).
Take `CCC1(C)Cc2c(sc3nc4n(c(=O)c23)CCCS4)CO1` (stereo unspecified): the max dye-equivalent concentration is 56 nM (active).
Next, `CCCCCn1c(SCCC(C)C)nc2c1c(=O)[nH]c(=O)n2C`: “inactive”; `COc1cc(C(=O)Nc2nccs2)cc(OC)c1OC`: “inactive”.
In the case of `CCCCNc1nc2ccccc2nc1NS(=O)(=O)c1cccs1`, the max dye-equivalent concentration was 61 nM (active).
On to `O=C(NCc1ccccn1)c1c(O)c2c([nH]c1=O)CCCC2`, for which the max dye-equivalent concentration result is “inactive”.
The result for `CCOc1ccccc1Nc1nnc(SCC(=O)Nc2cc(C)on2)s1` reads “inactive”; that for `O=c1cc(-c2ccccc2)[nH]c2nc(Cl)ccc12`, 69 nM (active); that for `COc1cc(-c2nc(S(=O)(=O)c3ccc(Cl)cc3)c(N(C)C)o2)cc(OC)c1OC`, “inactive”.
In the case of `CCc1cc(=O)oc2cc(C)cc(OC(C)C(=O)O)c12` (stereo unspecified), the max dye-equivalent concentration was 110 nM (active).
As to `COc1ccc(N2C(=O)CC(N3CCC(C(N)=O)CC3)C2=O)cc1` (stereo unspecified), the max dye-equivalent concentration entry is “inactive”.
Next, `CCCCn1nnnc1NCc1cc(OC)c(OC)c(OC)c1`: “inactive”.
Next, `C=CCn1c(COc2ccccc2C)nnc1SCC(=O)O`: “inactive”.
Next, `COc1ccc(OC)c(S(=O)(=O)Nc2ccccc2F)c1`: 75 nM (active).
Turning to `CC(C)(CNCC(O)c1ccccc1)N1CCOCC1` (stereo unspecified), the max dye-equivalent concentration result was “inactive”.
The result for `CCOc1ccccc1NC(=O)Nc1cc(OC)ccc1OC` reads “inactive”; that for `CCCn1c(SCC(=O)N2CCc3ccccc32)nnc1-c1ccncc1`, “inactive”; that for `O=C(CN(CC1CCCO1)C(=O)CNS(=O)(=O)c1ccccc1)NCc1ccccc1` (stereo unspecified), “inactive”.
As for `CCOc1ccc(CNC(=O)C2CCC(=O)N2C2CCCC2)cc1OC` (stereo unspecified), the max dye-equivalent concentration entry is “inactive”.
The result for `COc1cccc(Cn2c(=O)cnc3cncnc32)c1` reads “inactive”; that for `Cc1cc(Cl)ccc1OCC(=O)Oc1c(Cl)c(Cl)c(Cl)c(Cl)c1Cl`, “inactive”.
For the molecule `CCc1nnc(NC(=O)CSc2nnc(Cc3ccccc3)n2-c2ccc(OC)cc2)s1`, the max dye-equivalent concentration result is “inactive”.
The result for `COc1ccccc1N1CCN(C(=O)CSc2nnc(-c3ccoc3C)o2)CC1` reads “inactive”; that for `CN(C)CCSS(=O)(=O)O`, “inactive”.
Take `Cc1nnc(SCC(N)=O)n1CC1CCCO1` (stereo unspecified): the max dye-equivalent concentration entry was “inactive”.
Consider `COc1ccccc1-c1nnc(SCC(=O)Nc2ccccc2)o1`, for which the max dye-equivalent concentration result was “inactive”.
Next, `O=C(NCc1ccc2c(c1)OCO2)c1ccc2c(c1)C(=O)N(CC1CCCO1)C2=O` (stereo unspecified): “inactive”.
As to `COc1ccc(-c2noc(CN(C)S(=O)(=O)c3ccc(C)cc3)n2)cc1`, the max dye-equivalent concentration entry was “inactive”.
With `O=C1NC(c2ccncc2)Nc2sc3c(c21)CCCC3` (stereo unspecified), the max dye-equivalent concentration is 58 nM (active).
Next, `COc1ccc(S(=O)(=O)N2CCCC(C(=O)N3CCN(C)CC3)C2)cc1C` (stereo unspecified): “inactive”.
For the molecule `CC(C)OC(=O)C(C#N)c1nc2ccccc2nc1N1CCN(Cc2ccccc2)CC1` (stereo unspecified), the max dye-equivalent concentration entry was “inactive”.
`O=C(Nc1nncs1)c1ccccc1NS(=O)(=O)c1cccs1`: the max dye-equivalent concentration was 520 nM (active).
Next, `CCOC(=O)Cn1c2c(c(-c3ccccc3OC)cc1=O)CCCC2`: “inactive”.
Next, `CC(=O)NC1=NC(=O)CS1`: “inactive”; `Cc1ccc(C2(c3ccc(C)cc3)NC(=O)N(Cc3c(C)noc3C)C2=O)cc1`: “inactive”; `CCOC(=O)c1ccc(NC(=O)CSc2nnc(COc3ccccc3OC)n2C)cc1`: “inactive”.
As to `COc1ccc(CNc2ncnc3ccc(-c4cccnc4)cc23)c(OC)c1`, the max dye-equivalent concentration entry is “inactive”.
The result for `CCOC(=O)CC1=CC(=O)Nc2ccccc2N1` reads “inactive”.
Next, `O=C(Nc1ccc(S(=O)(=O)N2CCCCC2)cc1)c1cnccn1`: “inactive”; `Cn1c(=O)n(C)c2cc(CNc3ccc(N4CCOCC4)c(C(=O)O)c3)ccc21`: 22 nM (active).
Take `COc1ccc(-c2csc(N3CCN(Cc4ccc5c(c4)OCO5)CC3)n2)cc1`: the max dye-equivalent concentration entry is “inactive”.
The result for `COc1ccc(-c2nc3cnc(Oc4ccccc4)nc3n(Cc3cccs3)c2=O)cc1` reads 12 nM (active).
As for `CCOC(=O)c1oc2ccccc2c1NC(=O)c1cccs1`, the max dye-equivalent concentration is 21 nM (active).
Regarding `CCOc1cc(NC(=O)c2ccco2)c(OCC)cc1NC(=O)COc1ccccc1`, the max dye-equivalent concentration is 78 nM (active).
Next, `COc1ccc(CCN2C(=O)c3[nH]nc(-c4ccccc4O)c3C2c2ccc(C)cc2)cc1OC` (stereo unspecified): 140 nM (active); `CCc1nnc(NC(=O)CSc2nnc(COc3ccc(C#N)cc3)n2-c2ccccc2)s1`: “inactive”; `CCCC[C@H]1C(=O)N(c2ccccc2)N(c2ccc(O)cc2)C1=O`: “inactive”.
Next, `Cc1ccc(C(CC(=O)O)Nc2nc(N3CCCCC3)nc(N3CCCCC3)n2)cc1` (stereo unspecified): “inactive”; `O=C(NCCc1ccco1)c1nn(Cc2ccccc2)c(=O)c2ccccc12`: “inactive”.
The result for `CC(CCO)Nc1nc2c([nH]1)c(=O)n(C)c(=O)n2C` (stereo unspecified) reads “inactive”; that for `CSCCC(NC(=O)c1ccc(=O)n(C)n1)c1nc2ccccc2[nH]1` (stereo unspecified), “inactive”; that for `COc1ccc(OC)c(NC(=O)CCN2CCC(C)CC2)c1`, “inactive”.
For the molecule `CCOC(=O)c1c(NC(=O)c2cccs2)sc(C)c1C`, the max dye-equivalent concentration was 180 nM (active).
Next, `CCCC(=O)N(CCc1ccccc1)Cc1nc2ccccc2c(=O)[nH]1`: “inactive”.
Next, `CCNc1ncc2ncc(=O)n(Cc3cccc(OC)c3)c2n1`: 16 nM (active); `CCOCC(=O)Nc1sc2c(c1C(=O)OCC)CCCC2`: “inactive”.
The result for `CCN1CCCC1CNc1ncnc2c1[nH]c1ccc(F)cc12` (stereo unspecified) reads 14 nM (active).
For the molecule `CCOc1ccccc1C(=O)NCc1ccco1`, the max dye-equivalent concentration result was “inactive”.
Take `CC(=C1C(=O)c2ccccc2C1=O)N1CCN(c2ccccn2)CC1`: the max dye-equivalent concentration entry was “inactive”.
As to `CCNc1ncc2ncc(=O)n(CCc3ccccc3)c2n1`, the max dye-equivalent concentration was 89 nM (active).
Next, `Cc1ccc(C(c2nnnn2C(C)(C)C)N2CCc3ccccc3C2)cc1` (stereo unspecified): “inactive”; `C=CCn1c(C2CC(=O)N(c3ccc(C)cc3)C2)nc2ccccc21` (stereo unspecified): “inactive”; `CC1(C)C(=O)C2(CCCCC2)C(=O)OC1c1cccs1` (stereo unspecified): “inactive”.
The result for `C[C@@H]1CC[C@H]2[C@H](C)[C@H]3[C@H](C[C@H]4[C@@H]5CC=C6C[C@@H](O)CC[C@@]6(C)[C@@H]5C[C@@H](O)[C@]34C)N2C1` reads “inactive”.
Next, `CC(C)CNC(=O)c1cc(-c2ccc(Br)cc2)on1`: “inactive”; `Cc1cc(C)c(C#N)c(SCc2ccccc2C(=O)O)n1`: 13 nM (active).
`Cc1cccc(CNc2ccnc(-c3cccnc3)n2)c1`: the max dye-equivalent concentration result was “inactive”.
Take `CCOc1ccc(N=C2SC(C(=O)O)CC(=O)N2C)cc1` (stereo unspecified): the max dye-equivalent concentration result was “inactive”.
`CCCCC(=O)Nc1ccc2c(c1)OCCO2`: the max dye-equivalent concentration entry was “inactive”.
In the case of `O=C(Oc1ccc2c(c1)CCC2)N1CCOCC1`, the max dye-equivalent concentration entry is “inactive”.
As for `O=C(CSc1nnc2scc(-c3ccc(F)cc3)n12)NCc1ccco1`, the max dye-equivalent concentration entry is “inactive”.
For `O=S1(=O)CC(NCc2ccccc2)C(Nc2ccc(Cl)cc2)C1` (stereo unspecified), the max dye-equivalent concentration result is “inactive”.
Take `CCC(c1nnnn1Cc1ccccc1)N(Cc1cc2cc(OC)ccc2[nH]c1=O)CC1CCCO1` (stereo unspecified): the max dye-equivalent concentration is 32 nM (active).
Consider `CC1=C2C(=O)OC(c3ccoc3)C2(C)CCC1` (stereo unspecified), for which the max dye-equivalent concentration result is “inactive”.
`Cc1nnc2sc(-c3ccco3)nn12`: the max dye-equivalent concentration entry was “inactive”.
The result for `Cc1cccc(-n2c(N)cc(=O)nc2SC(C)C(=O)NC2CCCCC2)c1` (stereo unspecified) reads “inactive”.
As to `Cc1nc(NCCN)c(C#N)c2c1COC(C)(C)C2`, the max dye-equivalent concentration is 16 nM (active).
As to `Cn1c(-c2ccc(F)cc2)cnc1SCC(=O)NCc1ccco1`, the max dye-equivalent concentration entry was “inactive”.
The result for `CCOC(=O)COc1ccc(Cl)cc1C1NC(=O)NC(C)=C1C(C)=O` (stereo unspecified) reads “inactive”; that for `CCOC(=O)c1ccc(COC(=O)c2cc(=O)[nH]c3ccccc23)o1`, 40 nM (active); that for `CCOC(=O)N1CCN(CC(=O)n2c(C)c(C)c3ccccc32)CC1`, “inactive”.
Consider `CCOc1cccc(-c2nnc3sc(COc4ccc(OC)cc4)nn23)c1`, for which the max dye-equivalent concentration result was “inactive”.
Turning to `Nc1ccc(-c2nnc(-c3ccc(-c4ccccc4)cc3)o2)cc1`, the max dye-equivalent concentration was 300 nM (active).
On to `O=C(NCc1ccco1)c1cc(-c2cccnc2)nc2ccc(Cl)cc12`, for which the max dye-equivalent concentration entry is “inactive”.
For `COc1ccccc1-n1nnnc1S(=O)(=O)Cc1ccc(Cl)cc1`, the max dye-equivalent concentration result was “inactive”.
Next, `O=c1cnc2cnc(Nc3ccccc3)nc2n1Cc1ccc(F)cc1`: “inactive”.
The result for `C[C@H](NC(=O)NCCc1ccccc1)C(=O)O` reads “inactive”; that for `Cn1c(=O)c2c(ncn2CC(=O)N2CCN(c3ccccc3)CC2)n(C)c1=O`, “inactive”.
Next, `Cc1cc(C)c2c(n1)nn1c(N3CCOCC3)cc(C)nc21`: 7500 nM (active); `O=C(Nc1cc(N2CCOCC2)ncn1)NC1(C(F)(F)F)Oc2ccc(Cl)cc2O1` (stereo unspecified): “inactive”; `O=C(c1ccccc1)N1CCN(C(=O)N2CCCCC2)CC1`: “inactive”.
With `CCOC(=O)CSc1nc2c(sc(=S)n2CCc2ccccc2)c(=O)n1Cc1ccco1`, the max dye-equivalent concentration entry was “inactive”.
In the case of `O=C(Nc1cccc(F)c1)N1CC2(CCN(C(=O)c3csnn3)CC2)C1`, the max dye-equivalent concentration entry is “inactive”.
Regarding `C=CCn1c(SCC(=O)Nc2nc3ccccc3s2)nnc1-c1ccccc1O`, the max dye-equivalent concentration entry was “inactive”.
